According to PubChem BioAssay (NCATS):
Results filed as inconclusive are left out. Active and inactive are the calls of the source. Unless noted, the call rests on the fitted dose curve.

Experiments:
[1] = qHTS for Inhibitors of the Functional Ribonucleoprotein Complex (vRNP) of Lassa (LASV) Arenavirus: LASV Primary Screen - GLuc reporter signal (AID 1347082; calls by dose curve; tested in HEK293 reporter line; further: nearly all actives have a fitted effect of over 60% in size); details: LASV minigenome vRNP, Gaussia luciferase reporter; series mostly up to 57.5 µM
[2] = qHTS for Inhibitors of the Functional Ribonucleoprotein Complex (vRNP) of Lassa (LASV) Arenavirus: Viability assay - alamar blue signal for LASV Primary Screen (AID 1347083; calls by dose curve; tested in HEK293 reporter line; further: nearly all actives have a fitted effect of over 80% in size); details: cell viability, alamar blue fluorescence (LASV minigenome counter-screen); series mostly up to 57.5 µM
[3] = qHTS for Inhibitors of the Functional Ribonucleoprotein Complex (vRNP) of Lymphocytic Choriomeningitis Arenaviruses (LCMV): Viability assay - alamar blue signal for LCMV Primary Screen (AID 1347085; calls by dose curve; tested in HEK293 reporter line; further: nearly all actives have a fitted effect of over 80% in size); details: alamar blue viability counter-screen, LCMV vRNP screen cells; series mostly up to 57.5 µM
[4] = biological target: Nucleoprotein (Lymphocytic choriomeningitis virus (strain Armstrong)) (UniProt P09992); assay: qHTS for Inhibitors of the Functional Ribonucleoprotein Complex (vRNP) of Lymphocytic Choriomeningitis Arenaviruses (LCMV): LCMV Primary Screen - GLuc reporter signal (AID 1347086); details: LCMV minigenome vRNP cell assay, Gaussia luciferase reporter; series mostly up to 57.5 µM; further: nearly all actives have a fitted effect of over 70% in size
Nucleoprotein (Lymphocytic choriomeningitis virus (strain Armstrong)), sequence (P09992 whole entry, looked up): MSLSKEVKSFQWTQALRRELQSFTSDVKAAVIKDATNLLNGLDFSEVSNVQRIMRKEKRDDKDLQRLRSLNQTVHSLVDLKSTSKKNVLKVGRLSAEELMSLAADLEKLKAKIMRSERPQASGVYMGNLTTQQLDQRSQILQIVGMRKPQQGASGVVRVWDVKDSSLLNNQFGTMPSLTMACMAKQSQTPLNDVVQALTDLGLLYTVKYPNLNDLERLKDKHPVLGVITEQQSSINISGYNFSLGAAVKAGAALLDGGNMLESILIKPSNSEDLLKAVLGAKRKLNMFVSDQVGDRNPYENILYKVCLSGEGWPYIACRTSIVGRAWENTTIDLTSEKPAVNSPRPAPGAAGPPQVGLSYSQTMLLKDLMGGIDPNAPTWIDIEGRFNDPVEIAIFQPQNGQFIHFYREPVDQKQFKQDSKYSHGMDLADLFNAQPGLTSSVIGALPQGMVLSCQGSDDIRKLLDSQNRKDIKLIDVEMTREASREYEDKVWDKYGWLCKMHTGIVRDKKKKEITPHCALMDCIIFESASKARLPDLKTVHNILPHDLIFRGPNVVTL

Measured: Potency

CCCCCCCCCCOCC(O)CN (stereo not given)
inactive: all assays above

Cc1ccc2c(c1)c1c3n2CCNC3CCC1 (stereo not given)
inactive: all assays above

Nc1c(CC(=O)O)cccc1C(=O)c1ccc(Br)cc1
inactive: all assays above

Nc1ccc(N=Nc2ccccc2)c(N)n1
inactive: all assays above

CC(=O)Nc1ccn(C2COC(COC(=O)c3ccccc3)O2)c(=O)n1 (stereo not given)
inactive: all assays above

CC(=O)c1ccc2c(c1)N(CCCN1CCC(CCO)CC1)c1ccccc1S2
inactive: all assays above

CC1=C(C)C(=O)C(C(CCCCCC(=O)O)c2ccccc2)=C(C)C1=O (stereo not given)
inactive: all assays above

CN1[C@@H]2CC[C@H]1CC(NC(=O)n1c(=O)[nH]c3ccccc31)C2 (stereo not given in full)
inactive: all assays above

C[C@]12CC[C@@H]3c4ccc(O)cc4CC[C@H]3[C@@H]1CC[C@@H]2OC(=O)CCC1CCCC1
inactive: all assays above

CNC1CCCN(c2c(F)cc3c(=O)c(C(=O)O)cn(C4CC4)c3c2OC)C1 (stereo not given)
inactive: all assays above

CNc1c2c(nn1C)CCCC2
inactive: all assays above

Cc1nc(C2CCCCC2)c(-c2ccc(S(N)(=O)=O)c(F)c2)o1
inactive: all assays above

COc1cc(C(=O)NCCCCCC(=O)O)cc(OC)c1OC
inactive: all assays above

CC1=CC(=O)c2ccccc2C1=O
inactive: all assays above

NCCc1cnc[nH]1
inactive: all assays above

N[C@H](C(=O)O)c1ccc(O)cc1
inactive: all assays above

Nc1nc2ncc(CNc3ccc(C(=O)N[C@@H](CCC(=O)O)C(=O)O)cc3)nc2c(=O)[nH]1
inactive: all assays above

NC(=O)Cc1cccc(C(=O)c2ccccc2)c1N
inactive: all assays above

CCCCc1cc2ccccc2c(OCCN(C)C)n1
inactive: all assays above

CC[C@H](NC(C)C)[C@H](O)c1ccc(O)c2[nH]c(=O)ccc12
inactive: all assays above

C[C@]12C=CC(=O)C=C1CC[C@H]1[C@@H]3C[C@@H](O)[C@](O)(C(=O)CO)[C@@]3(C)C[C@H](O)[C@@]12F
inactive: all assays above

COc1cc(C(=S)N2CCOCC2)ccc1O
inactive: all assays above

CC(C)=CCOc1ccc(/C=C/C(=O)c2ccc(OCC=C(C)C)cc2OCC(=O)O)cc1
inactive: all assays above

CCNC(=O)NCCCOc1cccc(CN2CCCCC2)c1
inactive: all assays above

CSc1ccc2c(c1)C(N1CCN(C)CC1)Cc1ccccc1S2 (stereo not given)
inactive: all assays above

CN(C)CCCN1c2ccccc2Sc2ccccc21
inactive: all assays above

CCCCCOc1ccc(C2SC(=O)NC2=O)cc1OCC (stereo not given)
inactive: all assays above

C[C@@H]1C[C@H]2[C@@H]3CCC4=CC(=O)C=C[C@]4(C)[C@@]3(F)[C@@H](O)C[C@]2(C)[C@H]1C(=O)CO
inactive: all assays above

O=C(NN1CCCC1)NS(=O)(=O)c1ccc(Cl)cc1
inactive: all assays above

CN1CCCN(C(c2ccccc2)c2ccc(Cl)cc2)CC1 (stereo not given)
inactive: all assays above

O=C1NC2CCCCN2C12CCN(CCCN1c3ccccc3CCc3ccc(Cl)cc31)CC2 (stereo not given)
inactive: all assays above

CCOC(=O)[C@@](C)(N)Cc1ccc(O)c(O)c1
inactive: all assays above

CN(C)CCCN1c2ccccc2Sc2ccc(C(F)(F)F)cc21
inactive: all assays above

Cc1cn([C@H]2C[C@H](F)[C@@H](CO)O2)c(=O)[nH]c1=O
inactive: all assays above

CCCCNc1ccc(C(=O)OCCN(C)C)cc1
inactive: all assays above

CNC[C@H](O)c1ccc(O)c(O)c1
inactive: all assays above

CN(C)CCOc1ccccc1Cc1ccccc1
inactive: all assays above

CCN(CC)CC1CCCCN1CC(=O)N1c2ccccc2C(=O)Nc2cccnc21 (stereo not given)
inactive: all assays above

OC(C#CCN1CCCC1)(c1ccccc1)c1ccccc1
inactive: all assays above

CCC(CN)=C(c1ccccc1)c1ccccc1
inactive: all assays above

Cc1cccc(Nc2cc(Cl)nc(SCC(=O)O)n2)c1C
inactive: all assays above

Cc1cc(CC(=O)O)n(C)c1C(=O)c1ccc(Cl)cc1
inactive: all assays above

O=C(CCCCC(=O)Nc1c(I)cc(I)c(C(=O)O)c1I)Nc1c(I)cc(I)c(C(=O)O)c1I
inactive: all assays above

CC1(C)[C@H](C(=O)O)N2C(=O)C[C@H]2S1(=O)=O
inactive: all assays above

CN1CCN(c2cc3c(nn2)Oc2ccccc2N3C)CC1
inactive: all assays above

O=C1c2cccc(O)c2C(=O)c2c(O)cccc21
inactive: all assays above

COc1ccc(CCN(C)CCCC(C#N)(c2cc(OC)c(OC)c(OC)c2)C(C)C)cc1OC (stereo not given)
inactive: all assays above

CN1CCN(c2c(F)cc3c(=O)c(C(=O)O)cn(CCF)c3c2F)CC1
inactive: all assays above

CC(C)(C)c1ccc(C(=O)CCCN2CCC(OC(c3ccccc3)c3ccccc3)CC2)cc1
inactive: all assays above

CC(=O)OCC(=O)NCCCOc1cccc(CN2CCCCC2)c1
inactive: all assays above

CCCCN1CCCC[C@H]1C(=O)Nc1c(C)cccc1C
inactive: all assays above

CC(=O)Nc1ccc(OCCOCCOc2ccc(NC(C)=O)cc2)cc1
inactive: all assays above

OC[C@H]1O[C@@H](OCCc2ccc(O)cc2)[C@H](O)[C@@H](O)[C@H]1O
inactive: all assays above

NC(=O)CC[C@@H](N)C(=O)O
inactive: all assays above

C[C@@H]1CCN(C(=O)[C@H](CCCN=C(N)N)NS(=O)(=O)c2cccc3c2NC[C@H](C)C3)[C@@H](C(=O)O)C1
inactive: all assays above

O=C(O)Cc1ccc(CCNS(=O)(=O)c2ccc(Cl)cc2)cc1
inactive: all assays above

CCCCCN(CCCCC)C(=O)C(CCC(=O)O)NC(=O)c1ccc(Cl)c(Cl)c1 (stereo not given)
inactive: all assays above

Nc1ccc(S(=O)(=O)Nc2cnc3ccccc3n2)cc1
inactive: all assays above

CN(C)C/C=C(/c1ccc(Br)cc1)c1cccnc1
inactive: all assays above

Cc1c(C)c2c(c(C)c1OC(=O)CCC(=O)OCCO)CC[C@@](C)(CCC[C@H](C)CCC[C@H](C)CCCC(C)C)O2
inactive: all assays above
